The subject of one assay is Staphylococcus aureus. The note with it: Concentration 20 uM; ASSAY_TEST Inhibition of Bacterial Growth; detection method Absorption (OD600); MEDIA CAMHB; plate type 384well; NBS; CORNING #3640; time 18 hr.
A further assay has as its system Escherichia coli. The note with it: Concentration 20 uM; ASSAY_TEST Inhibition of Bacterial Growth; detection method Absorption (OD600); MEDIA CAMHB; plate type 384well; NBS; CORNING #3640; time 18 hr.

Results with a measured potency or affinity are listed apart.

Broadly, the Inhibition is the change of the read-out against control, counted positive when it falls.

For the compound `CCC(=O)Nc1ccccc1C(=O)Nc1ccccn1`, the Inhibition came out at 18.51% in the assay with Staphylococcus aureus and 10.48% in the assay with Escherichia coli.
The like results for `CC(C)C(NC(=O)Cc1cccc2ccccc12)C(=O)Nc1cccc(C#N)c1` (configuration not stated) were, in that order, 17.14% and 6.32%.
The like results for `Cc1ccc2oc(-c3cc(NC(=O)Cc4ccccc4)ccc3Cl)nc2c1` were, in that order, 2.8% and 6.02%.
The like results for `CC1COC2(CCN(c3nc(=O)c4cc(C(F)(F)F)cc([N+](=O)[O-])c4s3)CC2)O1` (configuration not stated) were, in that order, 16.17% and 4.14%.
On to `O=C(C1CCN(c2nnnn2-c2ccccc2)CC1)N1CCc2ccccc2C1`, for which the Inhibition in the assay with Staphylococcus aureus stood at 18.44%; in the assay with Escherichia coli, 5.61%.
The like results for `Cc1cc(C(=O)Nc2cnn(Cc3ccc(Cl)cc3Cl)c2)no1` were, in that order, 4.82% and 8.52%.
The like results for `CCN(CC)CCCCCCNc1cc(OC)cc2c(C)ccnc12.Cc1ccc(S(=O)(=O)O)cc1` were, in that order, 18.42% and 7.48%.
The like results for `COc1ccc(CN2CCOc3ccc(C(C)(O)CN(C)C)cc3C2)cc1C` (configuration not stated) were, in that order, 19.53% and 9.29%.
Consider `Clc1cccc(CO[C@H]2CCc3ccccc3[C@@H]2n2ccnn2)c1`, for which the Inhibition in the assay with Staphylococcus aureus was -0.96%; with Escherichia coli it was 7.53%.
The like results for `COc1ccc(Cn2cnc3c(-c4ccco4)nc(Cl)nc32)cc1` were, in that order, 20.69% and 10.18%.
The like results for `CCn1ncc2c(NC3CCOCC3)c(CNC(=O)c3ccnn3C)c(C)nc21` were, in that order, 5.59% and 3.03%.
The like results for `O=C(NCCN1CCCC1)c1cc(NCCN2CCOCC2)nc2ccc(Cl)cc12` were, in that order, 22.71% and 6.99%.
`Cc1cc(Nc2ccncc2)n2nc(C)c(-c3ccccc3Cl)c2n1`: the values for the Inhibition in the assay with Staphylococcus aureus and in the assay on Escherichia coli were 12.68% and 7.54%, respectively.
The like results for `COc1ccccc1CNC(=O)c1cc(C2CC2)nc2c1cnn2C(C)C` were, in that order, 13.79% and -2.58%.
The like results for `Cc1nc(-c2ccccn2)nc(NCCc2ccc(S(C)(=O)=O)cc2)c1Cl` were, in that order, 4.78% and -2.55%.
The like results for `COc1ccc(C2(C(=O)Nc3ccc(Br)cc3)CCCC2)cc1` were, in that order, 18.94% and 6.87%.
Consider `COc1ccc(CCN2CCC(NCc3cccc(N(C)C)c3)CC2)cc1`, for which the Inhibition in the assay with Staphylococcus aureus is 16.93%; with Escherichia coli, 1.75%.
The like results for `CC(=O)N(CCN(C(=O)c1ccc(F)cc1)c1ccccc1)c1ccccc1` were, in that order, 12.64% and 5.32%.
The like results for `Cc1nnc(NC(=O)c2cn(-c3ccccc3)nc2-c2ccccc2C)o1` were, in that order, 8.57% and 8.61%.
The like results for `COc1cccc(NC(=O)c2c(NC(=O)c3cccnc3)sc3c2CCC3)c1` were, in that order, 17.01% and 4.69%.
In the case of `CC(C)C(C(=O)Nc1ccc(S(=O)(=O)N(C)C)cc1)c1ccc(Cl)cc1` (configuration not stated), the Inhibition with Staphylococcus aureus worked out at 3.5%; in the assay with Escherichia coli it was 11.91%.
The like results for `Cl.c1ccc(Oc2ccc(-c3cc(N4CCNCC4)[nH]n3)cc2)cc1` were, in that order, 14.57% and 9.1%.
The like results for `NC(=O)c1cc(Br)ccc1OCCOc1ccccc1` were, in that order, 12.29% and -2.13%.
The like results for `CS(=O)(=O)Cc1nc2ccccc2oc1=O` were, in that order, 30.23% and 5.17%.
Regarding `CN1CCN(S(=O)(=O)c2ccc(-c3ccc4c(Nc5ccc6nn[nH]c6c5)ccnc4c3)cc2)CC1`, the Inhibition is listed as 10.46% in the assay with Staphylococcus aureus and -0.24% in the assay with Escherichia coli.
For the compound `O=C(NC1CC1)c1ccc(N2CCC(Cc3ccccc3)CC2)nc1`, the Inhibition is 20.17% in the assay with Staphylococcus aureus and 11.23% with Escherichia coli.
In the case of `Cc1ccc(-c2nc(CN(Cc3ccccn3)C(C)C)cs2)o1`, the Inhibition came to 63.05% in the assay with Staphylococcus aureus and 8.22% in the assay with Escherichia coli.
On to `N#Cc1nc(-c2ccccc2F)oc1NCCc1ccccc1`, for which the Inhibition in the assay with Staphylococcus aureus is reported as 7.55%; with Escherichia coli it was 2.58%.
For `Cc1nnc(NCc2cccc(Cl)c2)c2ccccc12`, the Inhibition with Staphylococcus aureus is given as 21.63%; in the assay with Escherichia coli, 9.19%.
Regarding `Cc1ccc(NC(=O)c2nc[nH]c2C(=O)Nc2nc3ccccc3[nH]2)c(C)c1`, the Inhibition amounted to 23.22% in the assay with Staphylococcus aureus and 12.12% with Escherichia coli.
The like results for `COC(=O)c1c(NC(=O)c2c(F)c(F)c(F)c(F)c2F)sc2c1CCCCC2` were, in that order, 13.36% and 6.57%.
The like results for `CCN(CC)C(=O)N1CCN(C)CC1` [DIETHYLCARBAMAZINE] were, in that order, 20.12% and 7.97%.
The like results for `COc1ccccc1OCCCCn1c(C2CC2)nc2ccccc21` were, in that order, 12.87% and 4.8%.
On to `Cc1nn(C)cc1C(C)Nc1nncc(-c2ccc(C(F)(F)F)cc2)n1` (configuration not stated), for which the values for the Inhibition in the assay with Staphylococcus aureus and with Escherichia coli were 2.57% and 3.9%, respectively.
The like results for `c1ccc(-c2cc(N3CCCCC3)c3ccccc3n2)nc1` were, in that order, 9.48% and 7.94%.
The like results for `CC(C)c1ncc(-c2ccncc2)c([C@H]2CC[C@H](CNC(=O)c3cccnc3)CC2)n1` were, in that order, 19.09% and 13.72%.

For the origin of these results see ChEMBL document CHEMBL4513149, “CO-ADD screening of MMV (CH) - MMV compounds” (2021).
